Data taken from PubChem BioAssay AID624330 (Southern Research Specialized Biocontainment Screening …, 2012).
Among all 340,000 compounds or so, about 2,100 (0.62%) were called active. Not all results are given here. Results with a measured potency or affinity are listed apart. Unmarked numbers belong to inactive results.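 How the source made its calls: active means first-screen hits whose inhibition reached a set limit at any dose in the follow-up dose series; inconclusive means inhibition above the set first-screen limit but never retested; inactive means the rest.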

Target: Rac GTPase-activating protein 1 (Homo sapiens) (UniProt Q9H0H5)
Assay: MgcRacGAP GTPase-activating activity inhibitors, confirmation, biochemical, ADP Hunter fluorescence, primary and confirmatory (AID 624330);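 further: fluorescence reports GDP produced by GAP-driven GTP hydrolysis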
Conditions: MgcRacGAP-stimulated Rac1 GTP hydrolysis, at 30 µM, stronger effect = higher value, GST-tagged Rac1 F28L mutant substrate

Rac GTPase-activating protein 1 (Homo sapiens), sequence (Q9H0H5 whole entry, looked up): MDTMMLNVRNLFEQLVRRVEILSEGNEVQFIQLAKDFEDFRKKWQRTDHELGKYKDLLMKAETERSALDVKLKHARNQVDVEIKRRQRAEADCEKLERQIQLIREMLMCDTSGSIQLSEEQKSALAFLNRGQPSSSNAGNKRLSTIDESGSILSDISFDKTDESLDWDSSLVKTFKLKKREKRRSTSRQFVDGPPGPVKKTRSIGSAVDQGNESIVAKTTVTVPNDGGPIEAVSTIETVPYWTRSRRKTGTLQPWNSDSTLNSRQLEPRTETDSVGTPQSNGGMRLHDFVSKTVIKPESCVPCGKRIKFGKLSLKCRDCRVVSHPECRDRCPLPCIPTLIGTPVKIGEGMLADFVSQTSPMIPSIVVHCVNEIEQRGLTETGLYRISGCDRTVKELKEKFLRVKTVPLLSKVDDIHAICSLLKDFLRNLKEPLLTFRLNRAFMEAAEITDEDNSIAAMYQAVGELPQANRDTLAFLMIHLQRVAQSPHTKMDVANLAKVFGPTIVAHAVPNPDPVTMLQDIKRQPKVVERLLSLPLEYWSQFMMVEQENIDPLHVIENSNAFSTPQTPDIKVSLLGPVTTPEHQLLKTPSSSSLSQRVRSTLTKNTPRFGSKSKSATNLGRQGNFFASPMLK

Question: With `COc1cc(-c2ccccc2)[nH]c(=S)n1` as the compound, how does the inhibition read?
Answer: 9.57%

Question: `CC(Sc1nc(=O)cc(N)n1CCc1ccccc1)C(=O)NCc1ccccc1` (configuration not stated) was tested. Which inhibition did it give?
Answer: 3.88%

Question: Which inhibition does the source give for `COc1cccc(NC=C2C(=O)OC(C)(C)OC2=O)c1` here?
Answer: 6.91%

Question: For `Cc1cc(C(=O)NNC(=S)NCC2CCCO2)cs1` (configuration not stated), which inhibition is on record?
Answer: 9.6%

Question: How did the inhibition turn out when `COc1ccc2c(CC(=O)Nc3nc(C)cs3)coc2c1` was run?
Answer: 7.58%

Question: With `Cc1ccc(C(=O)N(CC(=O)Nc2ccc(Cl)c(Cl)c2)Cc2ccco2)cc1` as the compound, how does the inhibition read?
Answer: 2.86%

Question: `O=C(CSc1nc(C(F)(F)F)cc(=O)[nH]1)N1CCCCCC1` was tested. Which inhibition did it give?
Answer: -0.68%

Question: With `CC(C)Cn1c(SCC(=O)c2ccc(Cl)s2)nnc1-c1ccco1` as the compound, how does the inhibition read?
Answer: 11.6%

Question: With `CC1CC(C)CN(c2cc(=O)n(Cc3ccc(F)cc3)c(=O)[nH]2)C1` (configuration not stated) as the compound, how does the inhibition read?
Answer: 6.97%

Question: How did the inhibition turn out when `COc1ccc(NC(=O)CN(C)S(=O)(=O)c2cccs2)cc1` was run?
Answer: 16%

Question: `CCOC(=O)c1nn(-c2ccccc2F)c(-c2ccccc2)c1C(=O)c1ccccc1` was tested. Which inhibition did it give?
Answer: 5.32%

Question: `O=C(O)c1ccccc1C(=O)Nc1ccccc1` was tested. Which inhibition did it give?
Answer: -1.51%

Question: For `CC(OC(=O)COc1ccc(Nc2ccccc2)cc1)C(=O)N(C)c1ccccc1` (configuration not stated), which inhibition is on record?
Answer: 24.6%

Question: How did the inhibition turn out when `O=C(O)c1ccccc1-c1ccccc1C(=O)Nc1ccccc1` was run?
Answer: 8.32%

Question: `CC(=O)c1ccc(NC(=O)C(C)OC(=O)COc2ccc(C#N)cc2)cc1` (configuration not stated) was tested. Which inhibition did it give?
Answer: 3.94%

Question: `CC(C)C(=O)Nc1ccc(C(=O)c2ccccc2)cc1` was tested. Which inhibition did it give?
Answer: 4.76%

Question: How did the inhibition turn out when `O=C(Nc1ccc(Nc2ccccc2)cc1)C(Cl)Cl` was run?
Answer: 25.5%

Question: `Cc1cccc(NC(=O)c2ccccc2C(=O)O)c1` was tested. Which inhibition did it give?
Answer: 3.78%

Question: With `O=C(O)c1ccccc1C(=O)Nc1ccc(Br)c(C(F)(F)F)c1` as the compound, how does the inhibition read?
Answer: 8.86%

Question: `Cc1cccc(NS(=O)(=O)c2cccc(C(=O)N3CCCCCC3)c2)c1` was tested. Which inhibition did it give?
Answer: 7.68%

Question: For `CCOc1ccc(NC(=O)c2cccs2)c([N+](=O)[O-])c1`, which inhibition is on record?
Answer: 9.62%

Question: For `COc1ccc(COC(=O)N/N=C/c2cccs2)cc1`, which inhibition is on record?
Answer: 0.62%

Question: `Cc1ccc(/C=C2/SC(=S)N(CCCC(=O)Nc3cc([N+](=O)[O-])ccc3O)C2=O)cc1` was tested. Which inhibition did it give?
Answer: 3.56%

Question: How did the inhibition turn out when `CCN(CC)CCNS(=O)(=O)c1ccc(Cl)cc1` was run?
Answer: 5.79%

Question: How did the inhibition turn out when `Cc1cc2ncn(-c3ncnc4sc(C)c(C)c34)c2cc1C` was run?
Answer: 6.72%

Question: With `CC1CCN(C(=O)c2nc[nH]c2C(=O)O[C@H](C)c2ccccc2)CC1` as the compound, how does the inhibition read?
Answer: 9.03%

Question: With `O=C(Nc1ccccc1)c1ccc(NC(=O)C2CC2)cc1` as the compound, how does the inhibition read?
Answer: 3.78%

Question: How did the inhibition turn out when `Oc1ccc(NCc2cccc(OCc3ccccc3)c2)cc1` was run?
Answer: 9.79%

Question: How did the inhibition turn out when `CCCC(=O)Nc1ccc(Nc2ccccc2)cc1` was run?
Answer: 22.6%

Question: With `CC(=O)Nc1ccc(S(=O)(=O)Nc2nc3ccccc3nc2Nc2ccccc2)cc1` as the compound, how does the inhibition read?
Answer: 4.86%

Question: With `CC(C)CC(=O)Nc1ccc(Nc2ccccc2)cc1` as the compound, how does the inhibition read?
Answer: 22.4%

Question: Which inhibition does the source give for `O=C(Nc1ccccc1)C1CCCCC1` here?
Answer: -3.44%

Question: For `Oc1ccc(NCc2cccc(OCc3ccc(F)cc3)c2)cc1`, which inhibition is on record?
Answer: 3.64%

Question: Which inhibition does the source give for `CC(=O)Nc1ccc(S(=O)(=O)Nc2nc3ccccc3nc2Nc2ccc(O)c(C(=O)O)c2)cc1` here?
Answer: 9.87%

Question: Which inhibition does the source give for `O=C(COC(=O)CNC(=O)c1ccccc1F)Nc1ccc2c(c1)OCO2` here?
Answer: 4.84%

Question: `COC(=O)c1cc(Nc2cc(C)c3ccc(O)cc3n2)cc(C(=O)OC)c1` was tested. Which inhibition did it give?
Answer: 11.8%

Question: For `COc1nc(-c2ccccc2)nc(C)c1CC(=O)O`, which inhibition is on record?
Answer: 9.59%

Question: `Cc1ccc(S(=O)(=O)/N=C(/c2ccc(F)cc2)N(C)C)cc1` was tested. Which inhibition did it give?
Answer: 8.12%

Question: `COCCN(Cc1nc(C2(c3ccc(C)cc3)CCCC2)no1)C(C)C` was tested. Which inhibition did it give?
Answer: -3.53%

Question: Which inhibition does the source give for `CCOc1ccc(N2C(=O)Nc3ccc(Br)cc3C2(O)C(=O)NCCCN(C)C)cc1` (configuration not stated) here?
Answer: 8.07%

Question: For `COC(=O)C(CC(=O)c1ccc(C)cc1)n1cccn1` (configuration not stated), which inhibition is on record?
Answer: 11.3%

Question: `CCOC(=O)c1cnc2ccccc2c1Nc1cccc(C(=O)O)c1` was tested. Which inhibition did it give?
Answer: -0.21%

Question: With `CCSc1nnc(NC(=O)[C@H](C)NC(=O)c2ccccc2Cl)s1` as the compound, how does the inhibition read?
Answer: 9.72%

Question: How did the inhibition turn out when `CCC(=O)Nc1ccc(NC(=S)Nc2ccccc2)cc1` was run?
Answer: 8.45%

Question: For `CCC(=O)Nc1ccc(C(=O)c2ccccc2)cc1`, which inhibition is on record?
Answer: 10.1%

Question: Which inhibition does the source give for `CC(C)C1N=C2c3ccccc3N=C(SCC#N)N2C1=O` (configuration not stated) here?
Answer: 10.5%

Question: For `CC(C)C1N=C2c3ccccc3N=C(SCC(=O)NCCc3ccc(S(N)(=O)=O)cc3)N2C1=O` (configuration not stated), which inhibition is on record?
Answer: 1.59%

Question: For `COc1ccc(Cl)cc1NC(=O)C1Cc2cc(S(=O)(=O)N3CCCC3)ccc2N1C(C)=O` (configuration not stated), which inhibition is on record?
Answer: 2.38%

Question: How did the inhibition turn out when `COc1ccc(CCNC(=O)COC(=O)CCC(=O)c2cccs2)cc1OC` was run?
Answer: 3.28%

Question: How did the inhibition turn out when `COc1cccc(S(=O)(=O)NCc2ccc(C(=O)NCc3ccco3)cc2)c1` was run?
Answer: 13.6%

Question: `Cc1ccc(Cl)cc1NC(=S)N1CCC(c2ccccc2)C1` (configuration not stated) was tested. Which inhibition did it give?
Answer: 7.04%

Question: `COc1ccc(CN2CCC(n3nccc3NC(=O)C3CC3)CC2)c(OC)c1OC` was tested. Which inhibition did it give?
Answer: 8.32%

Question: Which inhibition does the source give for `COc1ccccc1N1CCN(Cc2ccc(OC)c(OC)c2OC)CC1` here?
Answer: 28.2%

Question: For `COc1ccc(OC)c(CN2CCSCC2)c1`, which inhibition is on record?
Answer: 36.4%

Question: With `COc1ccc(CN2CCN(c3ccc(F)cc3)CC2)c(OC)c1OC` as the compound, how does the inhibition read?
Answer: 8.37%

Question: Which inhibition does the source give for `COc1ccc2oc(=O)cc(CN3CCN(Cc4ccc(OC)c(OC)c4OC)CC3)c2c1` here?
Answer: 11.2%

Question: Which inhibition does the source give for `COc1ccc(CN2CCC(N3CC(C)OC(C)C3)CC2)c(OC)c1` (configuration not stated) here?
Answer: 29.1%

Question: With `COc1ccc(OC)c(CN2CCN(c3ccccc3OC)CC2)c1` as the compound, how does the inhibition read?
Answer: 19.8%

Question: How did the inhibition turn out when `COc1ccc(OC)c(CN2CCN(Cc3cc(OC)c(OC)c(OC)c3)CC2)c1` was run?
Answer: -7.74%

Question: With `O=C(c1ccccc1F)N1CCN(c2ccc([N+](=O)[O-])c(NCC3CCCO3)c2)CC1` (configuration not stated) as the compound, how does the inhibition read?
Answer: 11.1%

Question: How did the inhibition turn out when `COc1ccc(CCNC(=O)C2CCCN2C(=O)Nc2ccc(F)cc2)cc1OC` (configuration not stated) was run?
Answer: 7.58%

Question: `O=C(CSc1nnc(NC(=O)C2CC(=O)N(c3ccccc3)C2)s1)NCC1CCCO1` (configuration not stated) was tested. Which inhibition did it give?
Answer: 8.28%
